Measured values taken from PubChem BioAssay (NCI).
The panel holds about 79,000 compounds, 15% with a hit somewhere; the sample as a whole holds those more often. Active and inactive are the calls of the source. Rule as the data show it: active = growth inhibition above about 70%; inactive = the rest.

Tests used:
[1] = NCI Yeast Anticancer Drug Screen. Data for the rad52 strain (AID 147);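 also: 0% = growth of vehicle-treated control cultures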; details: S. cerevisiae rad52 mutant growth inhibition, stronger effect = higher value
Outline: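 Genetically altered yeast (DNA damage repair defect) treated with compound; inhibition calculated relative to vehicle.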

[2] = NCI Yeast Anticancer Drug Screen. Data for the wt1 strain (AID 149);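 also: 0% = growth of vehicle-treated wt1 cultures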; details: S. cerevisiae wt1 strain (SPY 50644) growth inhibition, stronger effect = higher value
Outline: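 wt1 strain grown with compound or vehicle; inhibition taken from the growth difference.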

[3] = NCI Yeast Anticancer Drug Screen. Data for the rad50EPP+ strain (AID 151);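 also: 0% = growth of vehicle-treated control cultures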; details: S. cerevisiae rad50 mutant strain, stronger effect = higher value
Outline: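 Strain rad50EPP+; compound exposure; % growth inhibition vs vehicle.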

[4] = NCI Yeast Anticancer Drug Screen. Data for the mgt1 strain (AID 153); details: S. cerevisiae mgt1 mutant growth inhibition, stronger effect = higher value
Outline: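 Read-out: yeast growth inhibition vs vehicle control. Strain mgt1, drawn from a panel altered in DNA damage repair or cell cycle control.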

[5] = NCI Yeast Anticancer Drug Screen. Data for the rad50 strain (AID 155);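 also: 0% = growth of vehicle-only cultures of the same strain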; details: S. cerevisiae rad50 strain growth inhibition, stronger effect = higher value
Outline: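 DNA repair mutant yeast, compound exposure, growth read-out; inhibition is taken relative to vehicle.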

[6] = NCI Yeast Anticancer Drug Screen. Data for the mec2-1 strain (AID 157); details: S. cerevisiae mec2-1 strain, stronger effect = higher value
Outline: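 Cells of the genetically defined mec2-1 yeast strain are incubated with test compound. Inhibition of growth is calculated against vehicle-treated controls.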

[7] = NCI Yeast Anticancer Drug Screen. Data for the rad14 strain (AID 159);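 also: 0% = growth of vehicle-treated control cultures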; details: S. cerevisiae rad14 strain growth inhibition, stronger effect = higher value
Outline: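 DNA repair-defective yeast, compound-exposed; % growth inhibition derived by comparison with vehicle-treated controls.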

[8] = NCI Yeast Anticancer Drug Screen. Data for the sgs1 mgt1 strain (AID 161);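 also: 0% = growth of cultures given vehicle only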; details: S. cerevisiae sgs1 mgt1 strain, stronger effect = higher value
Outline: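 Mutant yeast exposed to compound; growth scored against vehicle-only wells.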

[9] = NCI Yeast Anticancer Drug Screen. Data for the CLN2oe strain (AID 163);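 also: 0% = growth of vehicle-only control cultures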; details: S. cerevisiae CLN2oe strain, stronger effect = higher value
Outline: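 Strain altered in cell-cycle control, incubated with compound; growth compared to solvent-treated controls.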

[10] = NCI Yeast Anticancer Drug Screen. Data for the cln2 rad14 strain (AID 165);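 also: 0% = growth equal to vehicle treated cultures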; details: S. cerevisiae cln2 rad14 strain, stronger effect = higher value
Outline: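 The screen exposed genetically defined yeast (cln2 rad14) to test compounds and scored growth inhibition relative to vehicle-treated controls.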

[11] = NCI Yeast Anticancer Drug Screen. Data for the bub3 strain (AID 167); details: S. cerevisiae bub3 mutant strain, stronger effect = higher value
Outline: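 In this screen, a yeast mutant lacking normal mitotic checkpoint function is challenged with compound. Relative growth versus vehicle gives the inhibition value.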

[12] = NCI Yeast Anticancer Drug Screen. Data for the wt2 strain (AID 169);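 also: 0% = growth of vehicle-treated yeast cultures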; details: S. cerevisiae wt2 strain growth inhibition, stronger effect = higher value
Outline: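 Steps: yeast strain treated with compound; growth recorded; inhibition calculated relative to cultures given vehicle alone.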

[13] = NCI Yeast Anticancer Drug Screen. Data for the mlh1 strain (AID 171);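 also: 0% = growth of vehicle-treated control cultures of the same strain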; details: S. cerevisiae mlh1 strain growth inhibition, stronger effect = higher value
Outline: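 Yeast screen: mutant strain plus compound, growth scored against vehicle control wells.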

[14] = NCI Yeast Anticancer Drug Screen. Data for the sgs1 strain (AID 173);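 also: 0% = growth of vehicle-only control cultures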; details: S. cerevisiae sgs1 mutant, stronger effect = higher value
Outline: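 Inhibition of yeast growth served as the measure. The mutant strain was treated with each compound, and growth was normalised to cultures receiving vehicle alone.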

[15] = NCI Yeast Anticancer Drug Screen. Data for the mlh1 rad18 strain (AID 175); details: S. cerevisiae mlh1 rad18 strain growth inhibition, stronger effect = higher value
Outline: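 Compound-treated yeast growth, normalised to vehicle controls. Strain bears defined DNA repair mutations.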

[16] = NCI Yeast Anticancer Drug Screen. Data for the rad18 strain (AID 177); details: S. cerevisiae rad18 mutant growth inhibition, stronger effect = higher value
Outline: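 Inhibition values reflect reduced yeast growth compared with vehicle-treated controls, using a strain engineered with a DNA damage repair defect.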

[17] = at 5.0 µM (retest, dose inferred, filed as 0.5)
[18] = at 50.0 µM (retest, dose inferred, filed as 5.0)

Measured: growth inhibition

O=C(NC(N1CCN(c2cc3c(cc2F)c(=O)c(C(=O)O)cn3C2CC2)CC1)(C(F)(F)F)C(F)(F)F)c1ccccc1
inactive: [1]; at 1.2 µM -2% | [1]; at 3.7 µM 1% | [1]; at 11.0 µM 17% | [2]; at 1.2 µM -2% | [2]; at 3.7 µM -3% | [2]; at 11.0 µM -1% | [2]; at 33.0 µM 8% | [2]; at 100.0 µM 40% | [3]; at 1.2 µM -2% | [3]; at 3.7 µM -1% | [3]; at 11.0 µM 4% | [3]; at 33.0 µM 27% | [3]; at 100.0 µM 40% | [4]; at 1.2 µM -1% | [4]; at 3.7 µM -2% | [4]; at 11.0 µM -2% | [4]; at 33.0 µM 6% | [4]; at 100.0 µM 42% | [5]; at 1.2 µM -1% | [5]; at 3.7 µM 5% | [5]; [17] -1% | [5]; at 11.0 µM 19% | [5]; at 50.0 µM 46.8% | [6]; at 1.2 µM -2% | [6]; at 3.7 µM -3% | [6]; [17] 3% | [6]; at 11.0 µM 0% | [6]; at 33.0 µM 35% | [6]; [18] 35% | [6]; at 50.0 µM -19.2% | [6]; at 100.0 µM 67% | [7]; at 1.2 µM -2% | [7]; at 3.7 µM -1% | [7]; at 11.0 µM 2% | [7]; at 33.0 µM 19% | [7]; at 100.0 µM 44% | [8]; [17] 4% | [8]; [18] 25% | [8]; at 50.0 µM 11.2% | [9]; at 1.2 µM 2% | [9]; at 3.7 µM 0% | [9]; at 11.0 µM 1% | [9]; at 33.0 µM 15% | [9]; at 100.0 µM 58% | [10]; [17] -3% | [10]; [18] 20% | [10]; at 50.0 µM 33.9% | [11]; at 1.2 µM 0% | [11]; at 3.7 µM -1% | [11]; [17] -7% | [11]; at 11.0 µM 1% | [11]; at 33.0 µM 2% | [11]; [18] 6% | [11]; at 50.0 µM -13.9% | [11]; at 100.0 µM 48% | [12]; at 1.2 µM -2% | [12]; at 3.7 µM -2% | [12]; at 11.0 µM -1% | [12]; at 33.0 µM 9% | [12]; at 100.0 µM 34% | [13]; at 1.2 µM -4% | [13]; at 3.7 µM -2% | [13]; at 11.0 µM 0% | [13]; at 33.0 µM 11% | [13]; at 100.0 µM 39% | [14]; at 1.2 µM -3% | [14]; at 3.7 µM -2% | [14]; at 11.0 µM 1% | [14]; at 33.0 µM 29% | [14]; at 100.0 µM 58% | [15]; [17] -5% | [15]; at 50.0 µM -1.3% | [16]; at 1.2 µM -3% | [16]; at 3.7 µM -2% | [16]; at 11.0 µM -1% | [16]; at 33.0 µM 20% | [16]; at 100.0 µM 52%
active: [1]; at 33.0 µM 90% | [1]; at 100.0 µM 90% | [5]; at 33.0 µM 88% | [5]; [18] 96% | [5]; at 100.0 µM 91% | [15]; [18] 80%
